For 40 compounds, growth results are on record in PubChem BioAssay (NCI).

“And” between values parts separate entries of the source, which are not always exact repeats. Equal values may be shown once. This is part of a sample that, as a whole, favours compounds with a hit. Of some 83,000 tested, about 20% had one in any assay.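 Testing used 96-well plates and a 48-hour single-concentration exposure. Example: -40 means 40% of the starting cells died.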 The source made the active and inactive calls. Rule for the calls: active = growth percent below 10; inactive = the rest.

In the assay the test system is MDA-MB-468 breast. Description: NCI-60 one-dose screen, 48 h (100 = growth as untreated, 0 = no growth, -100 = all killed). The conditions noted are these: 10 µM unless noted.
With `CC1(C)CC[C@]2(C(=O)N3CCOCC3)CC[C@]3(C)C(=CC[C@@H]4[C@@]5(C)C/C(=C/c6ccncc6)C(=O)C(C)(C)[C@@H]5CC[C@]43C)[C@@H]2C1`, the growth was 3.46% (active).

For `CO[C@@H](C)Cn1c(=O)n(C)c2cnc3ccc(-c4cncc(C(C)(C)O)c4)cc3c21`, the growth is -45.9% (active).

Regarding `CCN(CC)CCCC(CNc1ccnc2cc(Cl)ccc12)c1ccc(Cl)cc1` (stereo not given), the growth is -78.1% (active) and -70.5% (active).

Consider `COc1cccc(-c2nc3sccn3c2-c2ccnc(NCCCNS(=O)(=O)c3ccc(F)cc3)n2)c1`, for which the growth was 47.9% (inactive).

For `Nc1ncnc2c1CN(Cc1ccccc1)CC2`, the growth was 112% (inactive).

Take `COc1ccc2c(Nc3ccc(NS(C)(=O)=O)cc3)c3ccccc3nc2c1`: the growth is -59.5% (active).

Regarding `O=S(=O)(NCCCNc1nccc(-c2cn(-c3ccccc3)nc2-c2ccc(Cl)c(O)c2)n1)c1ccccc1`, the growth was 59.7% (inactive).

Regarding `C=NNc1ccccc1`, the growth is 91.2% (inactive).

Take `CCCCOC(=O)c1ccc(NC(=O)C(C)N2CCOCC2)cc1` (stereo not given): the growth is 97% (inactive).

Consider `COc1ccc(-c2c3c(N)c4c(nc3nc3c2c(C)nn3-c2ccccc2)CCCCC4)cc1`, for which the growth was 76% (inactive).

As to `CNC(=O)c1cc(Oc2ccc3nc(NC(=O)c4ccc5ncccc5c4)sc3c2)ccn1`, the growth is 73.7% (inactive).

`O=C(/C=C/c1ccccc1)c1ccc2ccccc2c1`: the growth was 47.8% (inactive).

On to `C=C(C)[C@@H]1CC[C@]2(CN)CC[C@]3(C)[C@H](CC[C@@H]4[C@@](C)(CCCN)[C@H](C(=C)C)CC[C@]43C)[C@@H]12`, for which the growth is 84.7% (inactive).

In the case of `O=C1Nc2ccccc2/C1=N/N=C/c1c[nH]c2ccccc12`, the growth was 84.8% (inactive).

Consider `O=S(=O)(NCCCNc1nccc(-n2cnc3ccccc32)n1)c1ccc(F)cc1`, for which the growth is 50.2% (inactive).

With `CC(=O)c1nn(-c2ccccc2)/c(=N\N=C\c2coc3ccc(F)cc3c2=O)s1`, the growth was 115% (inactive).

Take `CCOc1ccc(/C=N/N=C(N)N)cc1OCC`: the growth is 98.3% (inactive).

As to `CC/C(=C(\c1ccc(O)cc1)c1ccc(OCCN(C)CCN(C)C(=O)CCCCC(=O)c2c(C)[nH]c(/C=C3\N=C(c4ccc[nH]4)C=C3OC)c2C)cc1)c1ccccc1`, the growth is 80% (inactive).

Turning to `CCC(=C(c1ccc(OCCCN(C)C)cc1)c1ccc(OCCCN(C)C)cc1)c1ccc(Cl)cc1`, the growth was -74.4% (active).

For `CCCC(=O)CC(C)=O.CCCC(=O)CC(C)=O.[Cu]`, the growth was 107% (inactive).

Consider `COc1ccc2c(c1)/C(=C\c1c[nH]c3ccc(OC)cc13)C(=O)N2`, for which the growth is -22.5% (active).

Take `c1ccc(CNc2c3ccccc3nc3ccccc23)cc1`: the growth is 19.4% (inactive).

As for `COc1cc(CN2CCC(N3CCCC3=O)c3ccccc32)cc(OC)c1OC` (stereo not given), the growth was 36.3% (inactive).

For the compound `O=C1Nc2cc(-c3ccncc3)ccc2/C1=C/c1ccc[nH]1`, the growth was -15.9% (active).

As for `CN1CCN(C(=S)S)CC1`, the growth is 119% (inactive).

As to `CC1(C)CC[C@]2(C(=O)NCC#CCN3CCOCC3)CC[C@]3(C)C(=CC[C@@H]4[C@@]5(C)Cc6c([nH]c7ccccc67)C(C)(C)[C@@H]5CC[C@]43C)[C@@H]2C1`, the growth is 90.8% (inactive).

For `CNc1nc2c(s1)C(c1cccc(F)c1)CC(=O)N2` (stereo not given), the growth is 98% (inactive).

For the compound `COc1ccc(C2CC(c3ccc(Nc4nc(Nc5ccc(F)cc5)nc(Nc5ccc(Cl)cc5)n4)cc3)=NN2C(C)=O)cc1` (stereo not given), the growth was 104% (inactive).

On to `CC(=O)c1cc2c(N)c(C(=O)Nc3cncc4ccccc34)sc2nc1C`, for which the growth is 97% (inactive).

Consider `CCCCCCCCOc1ccc(/C=N/Nc2cc(C)nc3ccc(Br)cc23)cc1`, for which the growth was 90% (inactive).

Consider `Nc1ncnc2c1N=C(c1ccc(F)cc1)CC(c1sc(Cl)nc1Cl)N2` (stereo not given), for which the growth was 91.4% (inactive).

`NS(=O)(=O)Oc1ccc(-c2ccc3sccc3c2)cc1`: the growth is 87.1% (inactive).

Turning to `Nc1nc2c(c3cnccc13)C(c1cccc(Cl)c1)Cc1cnccc1-2` (stereo not given), the growth was -15.9% (active).

As to `COc1ncnc2c1cnn2C`, the growth is 106% (inactive).

In the case of `C=CCOC(=O)C1=C(C)NC2=C(C(=O)CCC2)C1c1ccc(F)cc1` (stereo not given), the growth was 92.3% (inactive).

On to `CCCn1cnc2c(c1=N)C(c1ccc(OC)cc1)c1sc3c(C)cccc3c1O2` (stereo not given), for which the growth is 50% (inactive).

For the compound `COc1cccc2nc(Nc3ccc(NC(=O)c4ccc5ncccc5c4)cc3)ccc12`, the growth was 88.9% (inactive).

For `COCC(N)=O`, the growth is 101% (inactive).

In the case of `Nc1c(C(=O)Nc2c(Cl)cccc2Cl)sc2nc3c(cc12)CCCCC3`, the growth is 32.1% (inactive).

Consider `Cc1cc2nc3cc(C)c(N)cc3[n+](-c3ccccc3)c2cc1N`, for which the growth was 2.5% (active).
